About 9,100 (2.5%) of roughly 360,000 compounds were called active. About 4% were inconclusive and are not listed. The entries come from a sample that favours actives as a whole. Values without a mark were called inactive. Rule as the data show it: active = max response below about -50%; inconclusive = no clear call, values can overlap the other calls; inactive = above that.
The molecules below were run against D(3) dopamine receptor (Homo sapiens) (UniProt P35462) (assay: qHTS of D3 Dopamine Receptor Antagonist: qHTS). Conditions: D3R cells, DiscoveRx beta-arrestin luminescence, antagonist mode; active compounds read low.
Sequence of D(3) dopamine receptor (Homo sapiens) (P35462 whole entry, looked up): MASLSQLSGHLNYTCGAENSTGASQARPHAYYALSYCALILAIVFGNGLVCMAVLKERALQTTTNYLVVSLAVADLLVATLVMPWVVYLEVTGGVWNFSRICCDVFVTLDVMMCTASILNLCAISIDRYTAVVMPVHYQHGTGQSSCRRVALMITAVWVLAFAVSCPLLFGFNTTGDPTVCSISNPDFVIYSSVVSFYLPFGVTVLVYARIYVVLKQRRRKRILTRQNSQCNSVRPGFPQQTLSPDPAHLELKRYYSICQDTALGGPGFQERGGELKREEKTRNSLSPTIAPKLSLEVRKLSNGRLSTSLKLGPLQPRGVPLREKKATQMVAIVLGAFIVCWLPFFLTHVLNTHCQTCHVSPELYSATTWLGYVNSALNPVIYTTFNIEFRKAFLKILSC
Summary of the method: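 Cells plated overnight at 1500 cells/well, then exposed to library compounds with dopamine controls for 90 minutes at 37 degrees C. DiscoveRx reagent added for 30–60 minutes at room temperature; luminescence read, quantitative HTS format.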
% is scaled to controls: 0 for no effect and ±100 for the full control effect.

SMILES	max response, negative = inhibition
COc1cccc(CN(C)CC(O)COC(c2ccccc2)c2ccccc2C)c1 (centres undefined)	-10.2%
COc1ccc(NC(=O)CSc2nc(C)cs2)cc1	5.34%
O=C(N/N=C/c1cc(Br)c(O)c([N+](=O)[O-])c1)C(O)(c1ccccc1)c1ccccc1	-10.9%
CC(C)(C)N1C(=O)c2c(C(=O)OCc3ccccc3)[nH]c(-c3ccccc3)c2C1=O	-3.03%
O=C(NCc1ccccc1)C(c1ccc(F)cc1)N1CCN(C(=O)C2CCCO2)CC1 (centres undefined)	29.8%
Cn1cnnc1Sc1ccc(S(C)(=O)=O)cc1[N+](=O)[O-]	-78.8% (active)
CC1(C(=O)NS(=O)(=O)c2cccc(OC(F)F)c2)CCN1C(=O)C1CC1 (centres undefined)	-9.73%
Cc1ccc(CC2(C)C(=O)Nc3ccc(OC(F)(F)F)cc32)cc1 (centres undefined)	0.0703%
Cc1ccc(S(=O)(=O)N2CCOCC2)cc1C(=O)Nc1ccccc1N1CCCC1	13.7%
COC(=O)N(C)C[C@@H]1OCc2cnnn2CCCC(=O)N([C@@H](C)CO)C[C@@H]1C	-14.7%
O=C(NCc1nnc(SCC(=O)N2CCC(Cc3ccccc3)CC2)o1)c1ccco1	-56.2% (active)
CCOC(=O)c1cc(-c2sc(NC(=O)c3ccccc3)nc2C)n(-c2ccc(Br)cc2)n1	24%
O=C1NC[C@H](CCCCN2C[C@H](Cc3ccccc3)N(Cc3ccccc3)C(=O)C2=O)N(CCc2ccc(O)cc2)C1=O	2.36%
CSc1ncnc2c1ncn2CCCNCc1ccco1	0.282%
COc1ccc(CN2C(=O)C(CC(=O)NC3CCCCC3)CC(C(=O)N3CCOCC3)=C2C)cc1 (centres undefined)	-7.02%
CC(C)(C(=O)N1CCC1(C)C(=O)NS(=O)(=O)c1ccc(Br)cc1)c1ccccc1 (centres undefined)	11.9%
COc1ccc(NC(=O)[C@H](NC(=O)[C@@H]2Cc3ccccc3CN2)c2ccccc2)cc1	-97.8% (active)
COc1cc(C)c(S(=O)(=O)N2CCOCC2)c(C)c1C	0.216%
O=C(NN=Cc1ccccc1)c1ccccc1	-25.4%
CC(=O)OCC(C)n1c(=O)c2ccccc2n1C(C)=O (centres undefined)	0.665%

SMILES	max response, negative = inhibition
c1ccc(CCC2=NCCn3cccc32)cc1	-55.5% (active)
CCCCC(=O)N(C)c1c(CC)nc2c(OCc3ccc(S(C)(=O)=O)cc3)cccn12	0%
O=C(NCc1ccc(F)cc1)c1cc(C2CCCCN2C(=O)C2CCCCC2)on1 (centres undefined)	2.42%
Cc1ccc(C(=O)NC(=S)Nc2ccc3[nH]c(=O)[nH]c3c2)cc1C	-9.59%
O=C(NCc1ccc2c(c1)OCO2)c1ccc(Cl)s1	-10.3%
COCCNCCOCCOc1cccc(OC)c1	6.73%
c1cc(-c2nn[nH]n2)ccc1CN1CCCCC1	-18.9%
CCc1cccc(OC2OC(CO)C(O)C(O)C2NC(C)=O)c1 (centres undefined)	-21.8%
CCOc1ccc(C2/C(=C(/O)c3ccc4c(c3)CC(C)O4)C(=O)C(=O)N2CCCn2ccnc2)cc1 (centres undefined)	-12.2%
O=C(NC1=NCCS1)c1ccc(Cl)s1	-77% (active)
COc1ccc(OCCCCN2CCC(C)CC2)cc1	-66.8% (active)
COC(=O)CNC(=O)c1ccccc1[N+](=O)[O-]	16.4%
CNc1cncc(-c2cccc(C(=O)N3CCOCC3)c2)n1	13.3%
Cc1ccc(-c2cc(C(=O)NC3CCN(Cc4ccccc4)CC3)c3ccccc3n2)cc1	-13.4%
CCOC(=O)[C@H]1Nc2ccc(Cl)cc2[C@@H]2[C@H]1C1CC(c3ccccc31)N2C(=O)OCc1ccccc1 (some centres undefined)	-1.57%
COC(=O)c1ccc2c(c1)S(=O)(=O)NC2C (centres undefined)	18.4%
Nc1c(C(=O)c2cccs2)sc2nsc(SCCN3CCCCC3)c12	-51.8% (active)
Cc1ccc(CC2CC(=O)N(c3ccc4c(c3)OCCO4)C2=O)cc1 (centres undefined)	23.1%
C=CCOc1cccc(C2C(C(=O)c3ccc(C)o3)=C(O)C(=O)N2CCN2CCOCC2)c1 (centres undefined)	0.324%
CC1(C(=O)NS(=O)(=O)c2cccc(OC(F)F)c2)CCN1C(=O)COc1ccc(Cl)cc1 (centres undefined)	0%

SMILES	max response, negative = inhibition
CCCCCCN1CCN(C2CN(Cc3cn(Cc4ccc(F)cc4)nn3)S(=O)(=O)C2)CC1 (centres undefined)	3.43%
CCOC(=O)[C@]12CCCC=C1N(CCC1=CCCCC1)C(=O)[C@H](CC(=O)N1CCCCC1)C2	6.86%
COc1cccc(-c2nc3nc(C)cc(C)n3c2NC2CCCCC2)c1	-19.4%
Cc1cc(C)nc(S/C=C/C(=O)c2ccccc2)n1	-62.5% (active)
CC1CN(C(=O)CCC(=O)NCCCN2CCC(Cc3ccccc3)CC2)c2cc(Cl)ccc2O1 (centres undefined)	-69.6% (active)
CN1/C(=C\C=C2\N=C(c3ccc(F)cc3)OC2=O)C(C)(C)c2ccccc21	-63.7% (active)
O=C(c1ncn2c1c(=O)[nH]c1ccccc12)N1CCc2ccccc2C1	1.07%
CC(=O)Nc1sc2c(c1C(c1cccc(F)c1)N1CCN(CCO)CC1)CCCC2 (centres undefined)	-60.6% (active)
COC(=O)C[C@@H]1C=C[C@@H](NC(=O)c2ccc3c(c2)OCO3)[C@@H](CO)O1	-7.72%
COc1ccc(NCCc2ccccn2)cc1	1.2%
COc1ccccc1CNc1nc(Nc2ccccc2Cl)c2sccc2n1	51.2%
Cc1cc(NC(=O)c2ccc(F)cc2)ccc1NC(=O)c1ccco1	-99.6% (active)
NC(Cc1ccc(F)cc1)c1csc(Nc2nncc3ccccc23)n1 (centres undefined)	7.2%
CCOC(=O)[C@]12CCC=C1N(Cc1ccco1)C(=O)[C@H](CC(=O)N1CCSCC1)C2	2.85%
Cn1c(-c2ccc(F)cc2)cnc1SCC(=O)NCc1ccco1	-51.9% (active)
O=[N+]([O-])c1ccccc1OCCCCN1CCCCC1	-89.3% (active)
Cc1ccc(C(=O)OCC(=O)NCc2ccc3c(c2)OCO3)s1	5.99%
CSCc1nnc(NC(=O)c2ccc(S(=O)(=O)N3CCCCC3C)cc2)o1 (centres undefined)	-20%
CCCCC/C=C/C1=CC(=O)C[C@H](c2ccc(Cl)cc2)C1	8.93%

Source: PubChem BioAssay AID652054 (National Center for Advancing Translational Sciences (NCATS), 2013)
